Assay outcomes as filed in PubChem.
This is a sample that favours compounds with a hit; in the whole collection about 3.3% have one here.
TLR9-MyD88 block – TLR9-MyD88 interaction inhibition; hit rate 0.21% among 340,000; Q9NR96+Q99836; AID 504734; CHO BLA complementation TLR9-MyD88, CCF4 FRET ratio; inhibition, % at 4.98 µM;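 active means inhibition above the mean over all tested compounds plus 3 SD, cut at about 21% in these data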;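 further: 0% = DMSO only wells and 100% = clavulanate BLA inhibitor control wells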
ABHD5 PLIN5 PPI – inhibitors of human ABHD5-perilipin-5 interaction; AID 602281; Split G. princeps luciferase complementation, luminescence, 4 h; inhibition, % at 4 µM; hit rate 0.78% among 360,000;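 active means inhibition above the mean inhibition across every tested compound plus 3 SD, cut at about 22% in these data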;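 further: 0% = DMSO only wells and the 100% control is not disclosed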
NOD2 RIPK2 PPI – blocks binding of human NOD2 to RIPK2; O43353; CHO BLA complementation NOD2-RIPK2, CCF4 ratio; inhibition, % at 4.98 µM; hit rate 0.38% among 360,000; AID 624267; in the data active means inhibition above about 21%;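 further: 0% = vehicle only and 100% = reference blocker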
Target sequence (O43353 whole entry, looked up): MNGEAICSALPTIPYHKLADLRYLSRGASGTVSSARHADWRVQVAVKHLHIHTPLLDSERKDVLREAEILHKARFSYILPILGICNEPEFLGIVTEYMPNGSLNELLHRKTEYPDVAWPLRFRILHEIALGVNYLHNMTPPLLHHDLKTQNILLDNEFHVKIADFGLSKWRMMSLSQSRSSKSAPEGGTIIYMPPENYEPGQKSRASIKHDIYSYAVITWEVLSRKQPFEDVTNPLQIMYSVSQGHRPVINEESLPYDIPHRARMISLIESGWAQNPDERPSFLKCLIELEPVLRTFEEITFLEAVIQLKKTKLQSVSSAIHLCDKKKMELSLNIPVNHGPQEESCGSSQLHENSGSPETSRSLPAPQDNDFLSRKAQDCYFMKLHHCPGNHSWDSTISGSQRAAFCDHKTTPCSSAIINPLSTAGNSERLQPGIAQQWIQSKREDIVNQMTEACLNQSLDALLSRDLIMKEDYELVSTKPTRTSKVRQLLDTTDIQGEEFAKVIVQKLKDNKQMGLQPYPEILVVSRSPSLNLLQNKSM
rCAG RNA binder – r(CAG) repeat RNA binding. hit rate 1.3% among 370,000. TO-PRO-1 dye displacement fluorescence. inhibition, % at 3 µM;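 active means inhibition above the plate cutoff, the mean of all test compounds on that plate plus 3 SD, cut at about 35% in these data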;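 further: 0% = DMSO alone and 100% = 100 µM mitoxantrone as full dye displacement; higher means more dye released from RNA so lower well fluorescence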
PRMT1 inh – inhibitors of human PRMT1; Q99873; recombinant PRMT1, activity-based probe fluorescence polarization; inhibition, % at 2.79 µM; hit rate 1.3% among 370,000;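 active means inhibition above about 21% made by adding two undisclosed values, limit read from the data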
TLR4-MyD88 BLA – inhibitors of human TLR4-MyD88 binding. AID 861. inhibition, % at 8.4 µM. O00206+Q99836. HeLa CL3-4 TLR4/MyD88 BLA complementation, FRET ratio. hit rate 0.18% among 200,000; in the data active means inhibition above about 25%;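 further: 0% = vehicle and 100% = reference inhibitor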
rCAG bind conf – r(CAG) RNA repeat binding, confirmation. shares compounds with rCAG RNA binder. TO-PRO-1 dye displacement fluorescence. inhibition, % at 3 µM. hit rate 70% among 4,300. AID 652065;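 active means inhibition above a per-plate cutoff, the mean inhibition of sample wells plus 3 SD, cut at about 35% in these data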;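 further: loss of TO-PRO-1 fluorescence as compound displaces dye from 1x1 AA loop RNA; 0% = DMSO only wells and 100% = 100 µM mitoxantrone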
DNA CAG counter – DNA CAG dye complex inhibition counter-screen; shares compounds with rCAG RNA binder; d(CAG) DNA oligo TO-PRO-1 dye displacement, fluorescence; inhibition, % at 3 µM; hit rate 94% among 4,300; AID 652068;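 active means inhibition above its plate's cutoff, the mean test-well inhibition plus 3 SD, cut at about 4.8% in these data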;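 further: 0% = DNA dye mix with DMSO and 100% = 100 µM mitoxantrone; hits displace the dye from DNA and so lower well fluorescence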
dCAG dye DR – counter-screen for rCAG binders: inhibitors of DNA CAG TO-PRO-1 complex | shares compounds with rCAG RNA binder | DNA CAG/GTC duplex TO-PRO-1 dye displacement fluorescence | IC50, µM | hit rate 20% among 250 | AID 686960; in the data active means IC50 below about 10 µM
PRMT1 inh conf – confirmation of human PRMT1 inhibitors | shares compounds with PRMT1 inh | recombinant His-PRMT1, activity-based probe fluorescence polarization | inhibition, % at 2.79 µM | hit rate 42% among 3,300;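 active means mean inhibition across replicates above the hit cutoff derived for the earlier primary screen, cut at about 22% in these data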
An asterisk follows results filed as active; i = inactive; · = not tested or not shown.

SMILES | TLR9-MyD88 block | ABHD5 PLIN5 PPI | NOD2 RIPK2 PPI | rCAG RNA binder | PRMT1 inh | TLR4-MyD88 BLA | rCAG bind conf | DNA CAG counter | PRMT1 inh conf | others
COc1ccc(NC(=O)NNC(=O)c2cc3ccccc3cc2O)cc1 | -1.2 | 0.4 | -3.0 | 23.2 | 2.0 | · | · | · | ·
CNc1ccc(Br)cc(C(=O)/C=C/c2cccc(Cl)c2Cl)c1=O | 2.3 | 19.6 | 3.5 | 48.1* | 25.4* | -11.7 | 50.1* | 23.2* | 12.7
Cc1cc(NS(=O)(=O)c2ccc(NC(=O)COc3c(C)cc(Br)cc3C)cc2)no1 | -3.7 | -2.5 | -2.9 | 71.1* | -3.5 | · | 63.2* | 25.5* | ·
O=C1NC(=S)S/C1=C\C=C\c1ccc([N+](=O)[O-])o1 | -4.9 | 18.4 | 2.5 | 67.1* | 42.9* | · | 70.0* | 35.6* | 28.1*
NC(=O)c1ncn([C@@H]2O[C@H](C(=O)N[C@H](Cc3ccccc3)C(=O)O)[C@@H](O)[C@H]2O)n1 | · | · | · | 0.4 | -0.2 | · | · | · | ·
CN(C(=O)CN(C)S(=O)(=O)c1ccc(F)cc1)c1c(N)n(Cc2ccccc2)c(=O)[nH]c1=O | -0.5 | 8.3 | -1.2 | -4.0 | -4.7 | · | · | · | ·
O=C(O)c1cccc(-n2cccc2C=C2C(=O)c3ccccc3C2=O)c1 | -0.9 | -1.7 | 0.3 | 57.3* | 3.2 | 4.0 | 46.7* | 13.6* | ·
COc1cc(/C=C2\S/C(=N/S(=O)(=O)c3ccccc3)NC2=O)c([N+](=O)[O-])cc1OC | 2.4 | -13.9 | 1.8 | 77.4* | 29.8* | 0.2 | 73.1* | 32.9* | 1.8 | dCAG dye DR=6.59*
CCNc1ccc(Br)cc(C(=O)/C=C/c2ccccc2Cl)c1=O | 10.2 | 17.6 | 0.4 | 46.4* | 33.1* | 7.4 | 34.2 | 14.9* | 17.9
S=c1[nH]nc(-c2cc(-c3ccccc3)n[nH]2)n1N=Cc1c[nH]c2ccccc12 | · | · | · | 78.4* | 32.1* | · | 65.7* | 22.8* | 24.1*
CCNc1nc(-c2sc(NC(=O)C(C)(C)C)nc2C)c(-n2cc(-c3ccccc3)nn2)s1 | · | -9.6 | -3.9 | 7.3 | 3.1 | · | · | · | ·
O=C(O)CC(C(=O)O)N1C(=O)/C(=C/c2ccc(-c3nc4ccccc4s3)o2)SC1=S (stereo not given) | 2.2 | -15.3 | -5.5 | 62.3* | 55.1* | 2.4 | 53.5* | 19.4* | -14.6
c1ccc(Cc2cnc(N3CCN(Cc4cccc(-c5ccsc5)n4)CC3)nc2)cc1 | · | · | · | 3.4 | -0.9 | · | · | · | ·
C/C=C/COC(=O)c1[nH]c2c(c1C)C(=O)CC(c1ccco1)C2 (stereo not given) | 11.1 | 18.6 | 7.5 | 38.0* | 42.7* | -1.8 | 12.1 | 9.4* | 7.6
CN(C(=O)C1CCCN(c2ncnc3c2nc2n3CCCCC2)C1)c1cccc(Cl)c1 (stereo not given) | 1.8 | -0.8 | -11.0 | -7.6 | -1.7 | · | · | · | ·
Cc1ccc(C(=O)CCC(=O)OCC(=O)NNC(=O)c2ccccc2Cl)cc1 | -4.1 | -4.0 | -2.3 | 0.8 | -1.4 | · | · | · | ·
Cc1cccc(S(=O)(=O)NC(=O)C2(C)CCN2C(=O)c2ccccc2)c1 (stereo not given) | · | 3.1 | 11.2 | 0.9 | 6.3 | · | · | · | ·
COc1ccc(OC)c(CCNC(=O)Cn2sc3nc(C)cc(C)c3c2=O)c1 | · | · | · | · | · | 3.2 | · | · | ·
c1ccc(NCc2nc3ccccc3n2CCOc2ccccc2)cc1 | -11.1 | 3.2 | -11.6 | -0.4 | -0.5 | -4.2 | · | · | ·
N#Cc1c(-c2ccccc2)cc(C2CC2)nc1N | 4.7 | 4.3 | -3.5 | -2.1 | -0.5 | 9.1 | · | · | ·
CN1c2ccsc2C(O)=C(C(=S)Nc2ccccc2)S1(=O)=O | -11.6 | -37.5 | 2.0 | 20.6 | 7.2 | -3.5 | · | · | ·
Cc1cc(NC(=O)CSc2sc3c(O)cc(=O)[nH]c3c2C#N)ccc1Br | -0.8 | 4.0 | -0.8 | 51.2* | 29.6* | · | 59.3* | 31.5* | 4.6
CN(C)CCN(C(=O)c1ccc2c(c1)OCCO2)c1nc2ccc(Cl)cc2s1 | 1.6 | 4.9 | 11.0 | -1.8 | 2.3 | -5.8 | · | · | ·
O=C(O)CN1C(=O)/C(=C\c2ccccc2OCc2ccc(F)cc2)SC1=S | 7.3 | -9.2 | 2.8 | 84.0* | 24.9* | · | 72.1* | 30.6* | -1.1 | dCAG dye DR=i
CNc1ccc(Br)cc(C(=O)/C=C/c2cccc(OC)c2OC)c1=O | 0.8 | 21.4 | 1.4 | 35.1* | 29.9* | -0.6 | 27.8 | 11.0* | 17.8
SMILES | TLR9-MyD88 block | ABHD5 PLIN5 PPI | NOD2 RIPK2 PPI | rCAG RNA binder | PRMT1 inh | TLR4-MyD88 BLA | rCAG bind conf | DNA CAG counter | PRMT1 inh conf | others
CCOC(=O)C1=C(CC)Nc2ccccc2N/C1=N\S(=O)(=O)c1ccc(C(=O)OCC)cc1 | -6.0 | -2.5 | -4.7 | 41.1* | -3.5 | -1.7 | 40.0* | 9.1* | ·
NC(=S)NN=C1c2cc(S(=O)(=O)N3CCOCC3)ccc2-c2ccc(S(=O)(=O)N3CCOCC3)cc21 | -0.2 | 1.1 | 0.1 | 35.1* | 29.9* | 6.7 | 46.2* | 19.7* | 7.0
Cc1ccc2c(c1)sc(-c1ccc(N(C)C)cc1)[n+]2C | -6.8 | -4.1 | 3.2 | 7.6 | 18.1 | · | · | · | ·
COC(=O)[C@]1(C)CCC[C@@]2(C)C3CC[C@@]4(C)C[C@]3(CCC21)CC(=O)N4 (stereo not given in full) | -3.6 | -6.2 | 7.8 | -9.6 | -3.2 | · | · | · | ·
O=C(CCc1nnc(COc2ccccc2)o1)NCCc1cccs1 | -9.2 | 1.1 | -10.3 | -4.0 | 1.5 | -7.6 | · | · | ·
COc1cc(O)c(CCC(=O)c2ccc(OC)c(OC)c2)c(OC)c1 | 0.2 | -2.6 | -7.9 | -1.2 | 6.7 | · | · | · | ·
CCOc1cc(/C=C2\SC(=S)N(C(C(=O)O)c3ccccc3)C2=O)ccc1O (stereo not given) | 3.1 | 2.2 | -3.7 | 65.8* | 24.8* | · | 61.9* | 25.4* | -2.5
O=C1/C(=C\c2cccc(O)c2O)SC(=S)N1Cc1ccccc1 | 5.8 | -10.4 | 10.2 | 37.2* | 94.0* | · | 82.9* | 52.6* | 14.0
O=C(O)C(c1ccccc1)N1C(=O)/C(=C\c2ccc(O)c(O)c2)SC1=S (stereo not given) | 4.9 | -2.3 | -3.1 | 41.7* | 39.4* | · | 53.1* | 21.6* | 44.8*
Cc1cccc(-c2n[nH]c(=S)n2/N=C/C=C/c2ccco2)c1 | 2.3 | 1.5 | -2.7 | 42.6* | 46.2* | · | 26.0 | 12.5* | 10.6
Cc1ccccc1OCC(=O)NS(=O)(=O)c1ccc(Cl)cc1 | 2.2 | 10.5 | -1.1 | 2.6 | 4.6 | · | · | · | ·
